This is a sample that favours compounds with a hit; in the whole collection about 0.85% have one here.
Coupling enz: qHTS Assay for Inhibitors of Fructose-1,6-bisphosphate Aldolase from Giardia Lamblia: Coupling assay counterscreen. activity change, negative = inhibition, % at 58.2 µM, hits read low. actives 0.67% (n = 290,000). coupling enzyme system counterscreen, AmpLite Red fluorescence; in the data active = activity change below about -30%
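Counterscreen lacking aldolase: glyceraldehyde-3-phosphate coupling-enzyme reagent preincubated 10 min at RT with compound (at 57.5 uM final), then substrate/coupling system with AmpLite Red added; fluorescence read at 525/598 nm after 20 min RT.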
GAA inhib: qHTS Assay for Inhibitors of Human alpha-Glucosidase as a Potential Chaperone Treatment of Pompe Disease. Potency, µM (titrated, usually from 76.9 µM), without a hit: at the highest dose activity change, negative = inhibition, usual class: inhibitors. AID 1466, 2008. actives 0.005% (n = 200,000). Lysosomal alpha-glucosidase (Homo sapiens), P10253. purified human GAA, 4-MU-alpha-glucoside fluorescence;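 note: potency is the fitted concentration of half-maximal effect; plate controls were uninhibited enzyme wells for no effect and no-enzyme background for full effect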
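Human enzyme at 4 nM with 400 uM 4-methylumbelliferyl-alpha-D-pyranoside, citrate/phosphate buffer pH 5.0, 0.005% Tween-20, 20 min at room temperature. Compounds up to 77 uM. 4-MU fluorescence (Ex 365/Em 440) read after NaOH/glycine stop; AC50 from Hill fit.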
B2AR arrestin: qHTS assay of beta-arrestin-biased ligands of beta2-adrenergic receptor. Beta-2 adrenergic receptor (Homo sapiens), P07550. beta-arrestin recruitment to beta2AR, cell-based reporter. Potency, µM (titrated, usually from 46.1 µM), inactives show at the highest dose activation, most hits filed as activators. actives 0.02% (n = 330,000). AID 492947, 2010;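 note: potency is the fitted concentration of half-maximal effect; 0% = DMSO controls and full agonism = EC100 isoproterenol or metaproterenol; nearly all actives have a fitted effect of over 65% in size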
Target sequence (P07550 whole entry, looked up): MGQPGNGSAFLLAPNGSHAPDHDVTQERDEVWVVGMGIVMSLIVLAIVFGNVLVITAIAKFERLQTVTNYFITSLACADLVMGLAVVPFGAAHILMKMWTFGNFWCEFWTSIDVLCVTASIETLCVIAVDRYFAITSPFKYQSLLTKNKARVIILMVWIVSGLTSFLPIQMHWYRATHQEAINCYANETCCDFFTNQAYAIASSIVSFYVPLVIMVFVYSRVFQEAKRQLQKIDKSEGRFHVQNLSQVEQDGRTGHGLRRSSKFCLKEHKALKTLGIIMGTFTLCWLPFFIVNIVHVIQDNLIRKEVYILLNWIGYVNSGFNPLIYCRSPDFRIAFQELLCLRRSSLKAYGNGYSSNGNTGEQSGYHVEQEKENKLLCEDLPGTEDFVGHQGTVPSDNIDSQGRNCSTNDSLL
aGlu spleen mod: qHTS Assay for Inhibitors and Activators of Human alpha-Glucosidase From Spleen Homogenate; Potency, µM (series often up to 79.9 µM), without a hit: at the top dose activity change, negative = inhibition, usual class: inhibitors; Lysosomal alpha-glucosidase (Homo sapiens), P10253; human spleen homogenate, 4-MU-alpha-glucoside fluorescence; actives 0.006% (n = 240,000);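 note: potency is the fitted concentration of half-maximal effect; 0% = enzyme with vehicle and -100% = no enzyme basal signal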
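Compounds were titrated against alpha-glucosidase in spleen homogenate at pH 5.0, with 1 mM 4-methylumbelliferyl substrate for 40 min at 37 C. Reactions were quenched with pH 10 NaOH/glycine and fluorescence measured.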
GAA glycogen: qHTS Assay for Inhibitors and Activators of Human alpha-Glucosidase Cleavage of Glycogen | Potency, µM (titrated, usually from 76.4 µM), for inactives: top-dose activity change, negative = inhibition, actives largely listed as inhibitors | recombinant GAA, glycogen substrate, Amplex Red glucose oxidase fluorescence | actives 0.38% (n = 300,000);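 note: potency is the fitted concentration of half-maximal effect; 0% = full enzyme reaction and -100% = no-enzyme basal signal; the screen sought inhibitors and activators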
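Recombinant human enzyme (4 nM); glycogen substrate; 37 C, 40 min, pH 5.0. Readout: coupled glucose oxidase/Amplex Red fluorescence.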
An asterisk follows results filed as active; ? = inconclusive; . = no result given; ! = a repeat was not active; [ ] = dose if it differs, or a comment. Unless noted, calls come from the whole dose curve; as a rule, active = well fitted curve in the direction sought with a large enough effect; inconclusive = small, poorly fitted or top-dose-only effect, or another doubt; inactive = no such curve, though single readings can be large; an effect the other way counts as inactive or inconclusive. Unless noted, % is set by controls: 0 for no effect and ±100 for the full control effect.

SMILES | Coupling enz | GAA inhib | B2AR arrestin | aGlu spleen mod | GAA glycogen
O=C(Cl)CCCCCCCC(=O)Cl | -2.6 | . | . | -3.8% | .
COc1cc(OC)c(OC)cc1CNc1cc(C)ccc1OC | 0.2 | -12.8% | -0.5% | 7.3% | 11.2µM*
COc1ccc2c(c1)c(C(=O)N/N=C/c1ccc(O)c(O)c1)c(C)n2C | -7.5 | -9.1% | -0.2% | -23.1% | 31.6µM*
O=C(N/N=C/c1ccc(-c2ccccc2Cl)o1)c1ccccc1 | -0.9 | -4.8% | 0.3% | 2.9% | 5.4%
CSCC[C@H](NC(=O)[C@H](Cc1ccccc1)NC[C@@H](NC[C@@H](N)CS)C(C)C)C(=O)O | 1.8 | . | . | 0.5% | .
COc1cc(-c2nc3cnccn3c2Nc2ccccc2)ccc1O | 4.3 | -4.3% | 9.9% | -10.6% | ?
COc1cccc(Cn2c(=O)c(-c3cccc(C#N)c3)nc3cnc(N4CCOCC4)nc32)c1 | 6.8 | . | . | -3.9% | .
Oc1cccc(CN2CCCCC2)c1 | 1.6 | 0.7% | -1.7% | -5.4% | 3.1%
CNC(=O)Oc1ccc2c(c1)[C@@]1(C)CCN(C)[C@@H]1N2C | -43.9*! | . | . | -5.1% | .
CC1(C)Nc2ccc(O)cc2-c2c1ssc2=S | -20.1 | 1.8% | 0.2% | 3.8% | 39.8µM*
O=[N+]([O-])c1cc(-c2ccc(C(=S)N3CCOCC3)o2)ccc1Cl | -32.3* | -5.8% | -0.7% | . | -6.5%
CCn1c([N+](=O)[O-])nc2c1c(=O)[nH]c(=O)n2C | -38.1* | -10.9% | -0.3% | -5.1% | 5.3%
CC[C@@H](C)C(N)C(=O)O (some centres not stated) | 2.4 | . | . | 5.9% | .
O=C(CN1CC(=O)Oc2ccccc21)NCc1ccco1 | -2.9 | -6.7% | -0.1% | -4.5% | 7.03µM*
O=C1Cc2cc(S(=O)(=O)N3CCN(c4ccc(O)cc4)CC3)ccc2N1 | . | . | . | . | 6.71µM*
CC(=O)N1CCn2c3c(c4cc(C)ccc42)CCCC31 (configuration not stated) | 2.1 | 13.5% | -0.3% | -6.8% | ?
NC(=S)N=Nc1c(O)n(Cc2ccc(F)cc2)c2ccccc12 | -2.1 | ? | 9.2µM* | 0.3% | 14.7%
CCc1ccc(S(=O)(=O)/N=C2\C=C(NS(=O)(=O)c3ccccc3)C(=O)c3ccccc32)cc1 | -33.9* | . | -0.6% | . | -9.8%
COc1cccc2c(SCC(=O)N/N=C/c3ccccc3)cc(C)nc12 | 0.0 | -14.4% | -1.1% | 4.4% | -10.2%
O=C(NNc1ccc(-c2csnn2)cc1)c1cc(Cl)cc(Cl)c1 | 0.2 | . | -0.8% | 1.1% | ?
O=C(NCCN1CCOCC1)C1(C(F)(F)F)CC(CCCO)CCCO1 (configuration not stated) | 1.9 | . | . | -3.7% | .
Nc1nc(O)c(N=Nc2ccc(S(N)(=O)=O)cc2)c(=O)[nH]1 | -0.5 | . | -0.1% | . | -1.1%
COc1ccc2c(c1)C(=O)[C@H](OC(=O)NCc1ccc3c(c1)OCO3)[C@@H](c1ccc(OC)c(Br)c1)O2 | 4.0 | . | . | -2.8% | .
O=C(O)c1cc(-c2ccc(/C=N/Nc3ccc(Cl)cc3)o2)ccc1Cl | -7.7 | 2.7% | 0.4% | -11.8% | 28.2µM*
CC(C)(C)c1ccc(/C([O-])=C(/C(=S)NCc2ccco2)[n+]2ccccc2)cc1 | -30.4* | 1.2% | -0.1% | -9.6% | 2.2%
O=C(O)CCCC/C=C\C[C@@H](O)/C=C/C=C/C=C\[C@@H](O)CCCC(=O)O | 0.3 | . | . | -5.2% | .
C=CC[C@@H]1C=C[C@@H](O/N=C\[C@@H](OC)[C@H](C)/C=C\CC(=O)OC)[C@@H](CO)O1 | -1.0 | . | . | -4.2%[17.4 µM] | .
CCOC(=O)N1CCc2c(sc3c2c(=O)n(CCc2ccccc2)c(=O)n3Cc2cc(C)ccc2C)C1 | . | . | . | . | 5.5%[76.3 µM]
CC(C)C(=O)NC(=O)C1CCCN1C(=O)/C=C/c1ccccc1 (configuration not stated) | -0.3 | . | . | -1.1%[17.4 µM] | .
